High-throughput results from PubChem BioAssay.
This is a sample that favours compounds with a hit; in the whole collection about 3% have one here.
TSHR agonist – qHTS Assay for Agonists of the Thyroid Stimulating Hormone Receptor; actives 0.48% (n = 73,000); Thyrotropin receptor (Homo sapiens), P16473; Potency, µM (titrated, usually from 57.1 µM), without a hit: at the top dose activation, usual class: activators; HEK293-CNG-TSHR cells (CNG channel as cAMP sensor), membrane potential dye, cAMP; active = well fitted activation curve with a large enough effect in the main read-out, with a control signal flat, not every such curve was filed as active; inconclusive = small, poorly fitted or top-dose-only effect, or a change in a side signal; inactive = no such curve, though single readings can be large or run the other way; % of control where 0% means no effect;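 note: the control signal comes from parental cells without the receptor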
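cAMP rise detected as CNG-channel membrane depolarization by fluorescent dye (emission 590 nm), 30 min after compound, following 60 min dye loading containing 100 uM RO 20-1724 at room temperature. Cells: TSHR/CNG HEK 293, with parental CNG HEK 293 as control.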
Caspase-1 inhib – qHTS Assay for Allosteric/Competitive Inhibitors of Caspase-1 | P29466 | Caspase-1 enzyme, Ac-WEHD-AFC fluorogenic rate | actives 0.03% (n = 75,000) | Potency, µM (top dose mostly 57.5 µM), inactives show top-dose activity change, negative = inhibition, actives largely listed as inhibitors;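 note: plate controls were vehicle for no effect and no substrate for full effect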
Target sequence (P29466 120-297 limits assumed): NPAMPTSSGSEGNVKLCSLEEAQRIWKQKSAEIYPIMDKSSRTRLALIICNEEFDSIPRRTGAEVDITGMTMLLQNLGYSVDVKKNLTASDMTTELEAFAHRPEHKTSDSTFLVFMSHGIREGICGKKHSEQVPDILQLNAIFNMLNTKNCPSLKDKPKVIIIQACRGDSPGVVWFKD
Target sequence (P29466 317-404 limits assumed): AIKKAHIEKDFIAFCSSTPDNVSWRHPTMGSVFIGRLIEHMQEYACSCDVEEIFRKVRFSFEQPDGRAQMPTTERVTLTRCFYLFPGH
ALOX15 inhib – qHTS Assay for Inhibitors of 15-hLO (15-human lipoxygenase); AID 887, 2007; purified 15hLO-1, xylenol orange hydroperoxide absorbance; Polyunsaturated fatty acid lipoxygenase ALOX15 (Homo sapiens), P16050; actives 1.4% (n = 74,000); Potency, µM (top dose mostly 57.1 µM), without a hit: at the highest dose activity change, negative = inhibition, most hits filed as inhibitors; note: % is set by controls: 0 for no effect and ±100 for the full control effect; nearly all actives have a fitted effect of over 55% in size
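Compounds were preincubated 15 min at room temperature with 40 nM purified human enzyme (25 mM Hepes pH 7.5, 0.01% Triton X-100); 50 uM arachidonic acid reacted 6 min. Fe-xylenol orange detection, 30 min, absorbance ratio 573/405 nm.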
ALOX15B inhib – qHTS Assay for Inhibitors of 15-hLO-2 (15-human lipoxygenase 2) | purified 15hLO-2, xylenol orange hydroperoxide absorbance | Potency, µM (titrated, usually from 57.1 µM), inactives show top-dose activity change, negative = inhibition, hits mostly inhibitors | actives 0.56% (n = 110,000) | AID 881, 2007; note: % is set by controls: 0 for no effect and ±100 for the full control effect; nearly all actives have a fitted effect of over 60% in size
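Purified human 15hLO-2 (50 nM) preincubated 15 min with compound, then 45 uM arachidonic acid for 90 min at RT in 25 mM Hepes pH 7.5, 0.01% Triton X-100. Hydroperoxide detected by Fe-xylenol orange; 573/405 nm absorbance ratio.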
HEK293 cAMP ctrl – qHTS Assay for Agonists of the Thyroid Stimulating Hormone Receptor: Activators of Intracellular cAMP Concentrations in Parental HEK 293 | actives 2.5% (n = 73,000) | Potency, µM (series often up to 57.1 µM), without a hit: at the top dose activation, actives largely listed as activators | parental HEK293 CNG cAMP sensor, membrane potential fluorescence | AID 938, 2007; note: % of control where 0% means no effect; nearly all actives have a fitted effect of over 55% in size
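Parental HEK 293 cells stably expressing a modified CNG channel (no TSHR) report cAMP rise as membrane depolarization. Membrane potential dye with 100 uM RO 20-1724 was loaded for 60 min at room temperature, then compound added for 30 min; fluorescence read at 590 nm.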
Casp7 inh – qHTS Assay for Allosteric/Competitive Inhibitors of Caspase-7; AID 889, 2007; P55210; actives 0.02% (n = 75,000); Potency, µM (titrated, usually from 57.5 µM), for inactives: at the highest dose activity change, negative = inhibition, most hits filed as inhibitors; recombinant caspase-7, Ac-DEVD-AFC fluorescence rate; active = well fitted inhibition curve with a large enough effect in the main read-out, with a control signal flat, not every such curve was filed as active; inconclusive = small, poorly fitted or top-dose-only effect, or a change in a side signal; note: % of control where 0% means no effect
Target sequence (P55210 24-198 limits assumed): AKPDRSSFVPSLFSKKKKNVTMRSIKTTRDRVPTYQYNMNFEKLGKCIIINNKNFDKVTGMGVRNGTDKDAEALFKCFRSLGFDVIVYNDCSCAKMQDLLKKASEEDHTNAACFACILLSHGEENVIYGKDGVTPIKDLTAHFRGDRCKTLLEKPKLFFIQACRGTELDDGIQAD
Target sequence (P55210 207-303 limits assumed): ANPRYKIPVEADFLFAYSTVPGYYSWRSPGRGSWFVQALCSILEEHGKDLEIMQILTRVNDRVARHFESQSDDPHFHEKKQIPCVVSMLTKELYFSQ
* = called active by the depositor; ? = inconclusive; . = no result shown; [ ] = dose if it differs, or a comment. Unless noted, calls come from the whole dose curve; as a rule, active = well fitted curve in the direction sought with a large enough effect; inconclusive = small, poorly fitted or top-dose-only effect, or another doubt; inactive = no such curve, though single readings can be large; an effect the other way counts as inactive or inconclusive. Potency is the fitted concentration of half-maximal effect.

SMILES	TSHR agonist	Caspase-1 inhib	ALOX15 inhib	ALOX15B inhib	HEK293 cAMP ctrl	Casp7 inh
N#CC1=C(N)N2C(=C(C#N)C13CCCCC3)SC1CCCCC12O (stereo not drawn)	?	-3%	20µM*	-11%	-32%	0%
Cn1cccc1C(=O)N1CCC[C@@]2(CCN(C(c3ccccc3)c3ccccc3)C2)C1	?	-4%	-22%	20%	10µM*	-3%
FC(F)(F)c1cc(-c2ccco2)nc(NCc2ccco2)n1	?	-9%	-28%	.	?	-8%
CCCc1cc(=O)oc2cc3occ(C)c3cc12	?	-2%	-8%	-7%	?	-2%
COc1cccc(NC(=O)c2ccccc2-c2nc(-c3ccc(F)cc3)no2)c1	?	0%	-14%	11%[2.29 µM]	32µM*	-3%
CCOc1ccccc1NC(=O)CSc1ncnc2c1oc1ccccc12	?	0%	8%	-17%	25µM*	2%
O=C1C=CC(=O)C2=C1C1c3ccccc3C2c2ccccc21	-5%	-1%	0.79µM*	2µM*	-2%	0%
CCOC(=O)c1ccc(NC(=O)c2cc3ccccc3o2)cc1	?	-1%	-9%	0%	25µM*	-1%
O=C(O)c1ccc(-c2ccccc2C(F)(F)F)s1	.	.	.	-9%[0.0915 µM]	.	.
FC(F)(F)c1cc(-c2ccco2)nc(-n2nc(C(F)(F)F)cc2C2CC2)n1	?	-1%	-10%	-15%	?	-3%
CN1CCN(c2ncc3nc(-c4ccc(Cl)cc4)c(=O)n(Cc4cccs4)c3n2)CC1	?	.	4%	10%	?	?
CC(=O)c1c(C)n(-c2ccccc2)c2ccc(OCC(O)CN3CCOCC3)cc12 (stereo not drawn)	?	-1%	-2%	11%	13µM*	1%
CCC(C)(C)NC(=O)C(c1ccccc1F)N(Cc1ccco1)C(=O)Cn1nnc2ccccc21 (stereo not drawn)	?	-3%	1%	-7%	16µM*	2%
CCCc1[nH]n(-c2nc3ccccc3s2)c(=O)c1C=NCC(C)C	.	.	.	39%	.	.
COc1ccc(C(=O)N2CCC[C@@]3(CCN(Cc4ccccc4OC)C3)C2)cc1	?	1%	0%	25%	16µM*	0%
CN(N=O)c1ccc(/C=C\c2ccnc3ccccc23)cc1	-2%[11.4 µM]	0%[11.5 µM]	3%[11.4 µM]	6%[11.4 µM]	1%[11.4 µM]	0%[11.5 µM]
Cc1c(N/C=C/C(=O)c2cccs2)c(=O)n(-c2ccccc2)n1C	13%	-3%	25µM*	-20%	15%	-1%
Nc1ccc(O)c2c(=O)cc(-c3ccccc3Cl)oc12	.	.	.	-12%[0.0915 µM]	.	.
C[C@@H](C(=O)N[C@@H](CO)Cc1ccccc1)[C@H]1C[C@]1(C)[C@H](NC(=O)OCc1ccccc1)c1ccccc1	?	-5%	.	0%	10µM*	-2%
CN1CCN(C(=O)c2cc(Cl)ccc2Cl)CC1	?	-2%	?	-2%	32µM*	1%
CCCCCCCCCCCCCCCCCC(=O)NC[C@@H](COP(=O)([O-])OCC[N+](C)(C)C)OCC	27%	1%	45%	11%	-2%	1%
CCN(c1ccccc1)c1cc(NC)[n+](C)c(C)n1	?	2%	-6%[25.6 µM]	29%	32µM*	0%
Cc1cccc(Nc2ncc3c(n2)CC(c2ccco2)CC3=O)c1 (stereo not drawn)	?	-5%	-4%	3%	?	-3%
CCCNC(=O)OC[C@H]1O[C@@H](CCO/N=C2/C[C@@H](O)[C@@H](O)[C@@H]3[C@@H]4C(=O)N(CC)C(=O)[C@H]4CC[C@@H]23)C=C[C@@H]1Oc1ccc(OC)cc1	-7%[11.4 µM]	-1%[11.5 µM]	4%[11.4 µM]	.	-3%[11.4 µM]	0%[11.5 µM]
CCc1cccc(NC(=O)Nc2cccs2)c1	-4%[11.4 µM]	-3%	13µM*	-25%	-7%	-5%
SMILES	TSHR agonist	Caspase-1 inhib	ALOX15 inhib	ALOX15B inhib	HEK293 cAMP ctrl	Casp7 inh
COC(=O)[C@@]1(Cc2ccccc2)[C@H]2c3cc(C(=O)N(C)C)n(Cc4ccc(OC)c(OC)c4)c3C[C@H]2CN1C(=O)c1ccccc1	?	-1%	.	-4%	?	-7%
CC(C)(C)CC(C)(C)c1ccc(O)c(CN2CCN(CCC#N)CC2)c1	.	.	.	40%	.	.
CC1=C(C#N)c2nc(N)c(C#N)c(C)c2/C1=C\c1ccccc1	-90%	1%	40µM*	.	-22%	0%
O=C(/C=C/c1ccccc1)NC(=S)Nc1ccc(N2CCOCC2)c(Cl)c1	.	.	.	-12%	.	.
O=c1c2c([nH]c3ccccc13)CCCC2	.	.	.	-7%	.	.
Cc1ccccc1OCCCN1C(=O)C(=O)c2cccc(C)c21	?	-5%	?	25µM*	?	-7%
CCC(c1nnnn1Cc1ccco1)N(CCc1ccccc1)Cc1cc2cc(C)ccc2[nH]c1=O (stereo not drawn)	?	?	16µM*	0%	?	?
Clc1ccccc1OCc1nc(-c2ccc(Br)o2)no1	.	.	.	-16%	.	.
COCCn1c(=O)c(C)nc2cnc(Oc3ccc(OC)cc3)nc21	?	-2%	4%	-1%	32µM*	-3%
O=C(c1csnn1)N1CCC2(CCCN(c3ccncc3)C2)CC1	-2%	-6%	12%	5%	-2%	1%
COCCNC(=O)C(c1ccccc1C)N(CCOC)C(=O)Cn1nnc2ccccc21 (stereo not drawn)	1%	0%	1%	-3%	11%	0%
CS(=O)(=O)c1ccc(Cn2c3c(c4cc(F)cc(F)c42)CCC[C@H]3CC(=O)O)cc1	-9%	0%	-4%[25.6 µM]	-30%	13%	1%
Cc1ccc(C2Nc3ccccc3-c3nc4ccccc4n32)o1 (stereo not drawn)	?	-13%	6%	.	20µM*	-10%
CCOC(=O)c1[nH]c(COC(=O)C2CC(=O)N(Cc3ccccc3)C2)c(C(=O)OCC)c1C (stereo not drawn)	?	0%	-15%	-1%	25µM*	1%
